High-throughput results as filed in PubChem BioAssay.
Sm TGR inh: qHTS Assay for the Inhibitors of Schistosoma Mansoni Peroxiredoxins; Schistosoma mansoni thioredoxin glutathione reductase (TGR), Q962Y6; purified TGR, DTNB reduction, TNB absorbance 405 nm; Potency, µM (highest dose often 114 µM), actives largely listed as inhibitors; actives 3% (n = 360,000); AID 485364, 2010; active = well fitted inhibition curve with a large enough effect; inconclusive = small, poorly fitted or top-dose-only effect; inactive = no such curve, though single readings can be large or run the other way; note: nearly all actives have a fitted effect of over 60% in size
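TGR 20 nM + NADPH 100 uM (dispensed conc.), cpd preinc 15 min RT; start with NADPH (500 uM addition) then DTNB (15 mM addition). Kinetic TNB absorbance, 405 nm filter. Four-parameter Hill fit across titration.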
FMDV antiviral: High Throughput Screening for Foot and Mouth Disease Virus Antivirals; FMDV antiviral cell-based qHTS; Potency, µM (top dose mostly 57.9 µM), usual class: inhibitors; actives 1.2% (n = 410,000); calls by dose curve; tested in HEK293T cells; note: read-out not given here; nearly all actives have a fitted effect of over 45% in size
CHX counter: Cycloheximide Counterscreen for Small Molecule Inhibitors of Shiga Toxin. cell reporter, cycloheximide protein synthesis inhibition counterscreen. max response, %. actives 12% (n = 300,000). AID 2314, 2010; in the data active = max response mostly above about 13%, no sharp cut-off; inactive = mostly below about 14%; note: read at 38.3 µM for the half of the compounds with a filed dose
Shiga inhibitor: A qHTS for Small Molecule Inhibitors of Shiga Toxin | Vero cells, Shiga toxin protein synthesis inhibition reporter | inhibition, % at 38.7 µM | actives 9.2% (n = 290,000); in the data active = inhibition mostly above about 28%, no sharp cut-off; inactive = mostly below about 43%
Each line names hits and unclear results; the compound was inactive in the other large screens. Rows were chosen to be rich in hits. Some 12% of all compounds tested hit in one or more screens of this group.

COc1ccc2c(/C=N/NS(=O)(=O)c3ccc(C)cc3)c[nH]c2c1	Sm TGR inh 14µM
Cc1oc(-c2cccc(Cl)c2)nc1CSc1nncn2c1cc1occc12	none (no result: CHX counter, Shiga inhibitor)
O=C(NC(=S)NCC1CCCO1)c1ccc([N+](=O)[O-])cc1 (stereo unspecified)	none
Cn1ncnc1SCc1cn2cccnc2n1	none
Fc1ccc(/C=N/NC(=S)Nc2cccnc2)cc1	CHX counter 27
O=C(Nc1ccc(C(=O)OCc2cc(=O)n3ccsc3n2)cc1)c1cccc(F)c1	none (no result: CHX counter, Shiga inhibitor)
COC(=O)c1cc2sc(C)cc2n1CC(=O)Nc1ccc(C)cc1Cl	none (no result: CHX counter, Shiga inhibitor)
O=C(O)c1ccc(N=Cc2nc(-c3ccco3)oc2O)cc1	none
COc1ccc(-c2csc(NC(=O)c3c(OC)cccc3OC)n2)cc1	none
O=C(COC(=O)c1ccccc1)NCC1CCCO1 (stereo unspecified)	CHX counter 24, Shiga inhibitor 46
COC(=O)c1sccc1S(=O)(=O)N1CCN(c2cccc(C)c2C)CC1	none (no result: CHX counter, Shiga inhibitor)
O=C(Nc1ccccc1)c1ccc(-n2cnnn2)cc1	CHX counter 15, Shiga inhibitor 23
O=C(c1cc(COc2cccc(C(F)(F)F)c2)on1)N1C[C@H]2CC[C@H]1C2	CHX counter 30.5, Shiga inhibitor 80.2
CC(C)c1cc(C(=O)Nc2cccnc2)no1	CHX counter 37, Shiga inhibitor 48
CN(C)c1ccc(N=Nc2ccccc2C(=O)OCC(=O)N2CCCCCC2)cc1	CHX counter 27.7, Shiga inhibitor 55.8
CN1CCCC(CNC(=O)c2cnn(-c3ncc4c(n3)-c3ccccc3CC4)c2C2CC2)C1 (stereo unspecified)	none (no result: Sm TGR inh, CHX counter, Shiga inhibitor)
Cc1ccc(S(=O)(=O)NC(=NC(C)C)c2ccccc2)cc1	none
CCn1c(CC(=O)Nc2ccccc2C)nnc1SCC(=O)NC1CCCC1	CHX counter 20.6
Cc1ccc(NC(=O)Cn2c(=O)n(-c3ccccc3)c(=O)c3ccc(C(=O)NCc4ccc5c(c4)OCO5)cc32)c(C)c1	none (no result: CHX counter, Shiga inhibitor)
Cc1c(C(=O)Nc2ccccc2)sc2nc(-c3cc4cc(Cl)ccc4oc3=O)[nH]c(=O)c12	none (no result: CHX counter, Shiga inhibitor)
COc1ccc(N2CCN(Cc3cccn3-c3nnc(N4CCN(C5CCCCC5)CC4)s3)CC2)cc1	none (no result: CHX counter, Shiga inhibitor)
O=C(NCCCN1CCCC1=O)c1ccc(Cl)c(S(=O)(=O)N2CCCCC2)c1	none (no result: CHX counter, Shiga inhibitor)
O=C(Nc1ccccc1)OCc1cnc(Cl)s1	none
COc1cc(OC)c(C2CC(=O)N3CN(C)CSC3=C2C#N)cc1OC (stereo unspecified)	Sm TGR inh inconclusive
O=C1CC(c2nc3ccccc3n2CCCOc2ccccc2)CN1c1ccc(F)cc1 (stereo unspecified)	FMDV antiviral inconclusive (no result: CHX counter, Shiga inhibitor)
Cc1csc(NC(=O)c2ccccc2)n1	CHX counter 43 (no result: Shiga inhibitor)
Cc1cc2nc(CS)[nH]c2cc1C	Sm TGR inh inconclusive, CHX counter 16.9
Cc1ccnc(NC(=O)CSc2ccccn2)c1	CHX counter 29
CCOC(=O)C1(Cc2cccc(OC)c2)CCCN(S(=O)(=O)N(C)C)C1 (stereo unspecified)	none
Cc1cccc(CSc2cn(CC(=O)N3CCCC3)c3ccccc23)c1	none (no result: CHX counter, Shiga inhibitor)
O=C(OCC(=O)N1CCN(C(=O)c2ccco2)CC1)c1ccccc1	Sm TGR inh inconclusive, CHX counter 29, Shiga inhibitor 78
Cc1cc(C(=O)OCC(=O)NCc2cccs2)c2ccccc2n1	FMDV antiviral inconclusive
CCOC(=O)N1CCN(C(=O)C2CCCN(c3nc4ccc(OCC)cc4s3)C2)CC1 (stereo unspecified)	Shiga inhibitor 29.9
CN(C)c1ccc(/C=C/C=C/c2sc3ccccc3[n+]2C)cc1	FMDV antiviral 40µM
O=C(Cn1ccn(-c2ccc(F)cc2)c(=O)c1=O)Nc1ccccc1C(F)(F)F	none (no result: CHX counter, Shiga inhibitor)
CCOc1ccc(C(=O)NC2=NCCS2)cc1	CHX counter 27, Shiga inhibitor 83 (no result: FMDV antiviral)
O=C(NC1CCC(O)CC1)c1cc(-c2ccco2)nc2ccccc12 (stereo unspecified)	Sm TGR inh 11µM
CN1CCN(C(=O)c2cc3ccccc3[nH]2)CC1	none (no result: Shiga inhibitor)
O=S(=O)(Nc1cc(S(=O)(=O)N2CCOCC2)ccc1N1CCOCC1)c1ccc2c(c1)OCCO2	CHX counter 16
COc1ccc(C2=NN(c3nc4ccccc4s3)C(=O)/C2=C\N(C)C)cc1	FMDV antiviral inconclusive
COc1ccccc1C(=O)NNC(=O)c1ccc(F)cc1	CHX counter 57.0, Shiga inhibitor 65.0
Cc1c(OCC(F)(F)F)ccnc1CSc1nc2ccccc2[nH]1	CHX counter 54, Shiga inhibitor 132
N=c1sccn1CC(=O)Nc1ccc(S(N)(=O)=O)cc1	Sm TGR inh 45µM
c1ccc(C2CSc3ccccc3N2)cc1 (stereo unspecified)	CHX counter 64, Shiga inhibitor 102
CCCCCCCCCCCCCCCC(=O)OC(CO)CO	none (no result: Sm TGR inh, CHX counter, Shiga inhibitor)
Cc1ccc(S(=O)(=O)N(C)/N=C/c2ccc(N(C)C)cc2)cc1	CHX counter 56.7, Shiga inhibitor 69.6
COc1ccc(-n2nc(C(=O)Nc3ccc(C)cn3)c3c4ccccc4n(C)c3c2=O)cc1	none (no result: CHX counter, Shiga inhibitor)
C/C(=N\Nc1ccc(Cl)c(C(=O)O)c1)c1cccs1	CHX counter 32.0, Shiga inhibitor 90.2
O=C(CSc1nccn1-c1cccc(Cl)c1)Nc1ccc2c(c1)OCO2	none (no result: CHX counter, Shiga inhibitor)
Cc1cccc(/C=C/C(=O)c2ccc(N3CCOCC3)cc2)c1	CHX counter 14, Shiga inhibitor 45 (no result: FMDV antiviral)
O=C(Nc1ccc(SC(F)F)cc1)C1CC(=O)N(Cc2ccccc2)C1 (stereo unspecified)	CHX counter 15.2, Shiga inhibitor 26.4
CCn1cc(C(=O)N2CCN(c3ccccc3OC)CC2)c(=O)c2cc(S(=O)(=O)N3CCC(C)CC3)ccc21	none (no result: CHX counter, Shiga inhibitor)
COc1ccc(-c2nn(-c3cccc([N+](=O)[O-])c3)c3c2cnc2cc4c(cc23)OCO4)cc1	none (no result: CHX counter, Shiga inhibitor)
CCOC(=O)c1ccc(NC(=O)CC2C(=O)N(c3ccc(F)cc3)C(=O)N2Cc2cccnc2)cc1 (stereo unspecified)	none (no result: CHX counter, Shiga inhibitor)
O=C(N/N=C/c1c(F)c(F)c(F)c(F)c1F)c1ccc(Cn2cc(Br)cn2)o1	FMDV antiviral inconclusive
Nc1nc(SCC(=O)N2CCCc3ccccc32)n[nH]1	none (no result: Sm TGR inh, CHX counter, Shiga inhibitor)
CC(=O)c1cccc(NC(=O)NCc2ccc3c(c2)OCO3)c1	none
O=C(Nc1ccncc1)c1cccs1	none
O=C(CCCN1CCOCC1)c1ccc2c(c1)OCCO2	CHX counter 32 (no result: FMDV antiviral)
CC1CCCN(C(=O)C2CCN(S(=O)(=O)c3cccs3)CC2)C1 (stereo unspecified)	none (no result: CHX counter, Shiga inhibitor)
COc1ccc2[nH]c(C)c(C(=O)CN(C)CC3OCCO3)c2c1	Sm TGR inh 25µM
Cc1ccccc1C(=O)Nc1nnc(-c2ccc(C(C)(C)C)cc2)s1	CHX counter 16
Cc1noc(C)c1-c1nc(NCCN2CCOCC2)c2ccccc2n1	none (no result: Sm TGR inh, CHX counter, Shiga inhibitor)
CC(/C=N/N1CCN(Cc2ccccc2)CC1)=C\c1ccccc1	CHX counter 25
O=C(NC(=S)NCC1CCCO1)c1ccccc1 (stereo unspecified)	CHX counter 31, Shiga inhibitor 34
O=c1c2ccccc2nc(SCC2CCCCO2)n1-c1ccccc1 (stereo unspecified)	none
